HPGD block – qHTS Assay for Inhibitors of HPGD (15-Hydroxyprostaglandin Dehydrogenase) | 15-hydroxyprostaglandin dehydrogenase [NAD(+)] (Homo sapiens), P15428 | AID 894, 2007 | Potency, µM, hits mostly inhibitors | purified HPGD, NADH fluorescence kinetic, PGE2 substrate | 150,000 compounds, 4.3% hits
Target sequence (P15428 whole entry, looked up): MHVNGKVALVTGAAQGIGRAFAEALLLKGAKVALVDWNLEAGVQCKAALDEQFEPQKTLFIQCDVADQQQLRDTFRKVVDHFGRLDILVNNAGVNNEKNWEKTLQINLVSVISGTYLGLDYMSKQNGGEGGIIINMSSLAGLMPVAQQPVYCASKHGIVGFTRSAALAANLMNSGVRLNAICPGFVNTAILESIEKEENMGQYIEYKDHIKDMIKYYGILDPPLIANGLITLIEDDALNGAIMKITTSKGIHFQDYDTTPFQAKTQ
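20 nM HPGD preincubated 15 min at room temperature with compound in 50 mM Tris-HCl pH 8, 0.01% Tween 20. Started with 1 mM NAD+ and 30 uM prostaglandin E2; NADH fluorescence (360/450 nm) read 5 times over 30-s intervals, last minus first.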
IMPase inh – qHTS Assay for Identifying the Cell-Membrane Permeable IMPase Inhibitors; Inositol monophosphatase 1 (Rattus norvegicus), P97697; CHO-M1 cells, IP1 accumulation, HTRF TR-FRET ratio; inhibition (IP1 accumulation), % at 46.1 µM; 120,000 tested, under 10 active; active means well fitted curve in the direction sought with a large enough effect in the signal ratio, not every such curve was filed as active; inconclusive means small, poorly fitted or top-dose-only effect, or a change in a side signal; inactive means no such curve, though single readings can be large or run the other way; the % refers to the signal ratio;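 further: cells stimulated with carbachol in lithium chloride buffer; higher means more IMPase inhibition seen as more IP1 and lower FRET ratio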
Target sequence (P97697 whole entry, looked up): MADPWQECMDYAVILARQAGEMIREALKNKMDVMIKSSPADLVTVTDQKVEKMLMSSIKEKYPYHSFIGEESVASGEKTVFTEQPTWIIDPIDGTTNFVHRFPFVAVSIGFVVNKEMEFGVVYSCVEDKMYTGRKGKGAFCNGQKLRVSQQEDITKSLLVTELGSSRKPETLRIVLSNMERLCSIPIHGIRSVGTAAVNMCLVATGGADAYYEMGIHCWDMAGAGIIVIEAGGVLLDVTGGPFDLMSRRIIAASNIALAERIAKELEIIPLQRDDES
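CHO-M1 cells (CHO stably expressing M1 receptor), compound up to 46 uM final, stimulated with carbachol (50 uM as added) in buffer with 50mM LiCl, pH 7.4, 30 min at 37C. Cytosolic IP1 read by TR-FRET; AC50 from Hill fits.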
ALDH1A1 inh – qHTS Assay for Inhibitors of Aldehyde Dehydrogenase 1 (ALDH1A1) | Aldehyde dehydrogenase 1A1 (Homo sapiens), P00352 | Purified ALDH1A1, NADH fluorescence, propionaldehyde substrate | Potency, µM (doses to about 75.3 µM), usual class: inhibitors | 220,000 compounds, 7.3% hits
Numbers stand for hits; . = inactive; ? = inconclusive; / = no result given; [ ] = remark or other dose. A selection: hits, their analogues and other compounds. The true share with any hit is near 9%. Unless noted, the call rests on the fitted dose curve; in most records, active means well fitted inhibition curve with a large enough effect (not every such curve was filed as active); inconclusive means small, poorly fitted or top-dose-only effect, or another doubt; inactive means no such curve, though single readings can be large or run the other way.

SMILES	HPGD block	IMPase inh	ALDH1A1 inh
COc1ncc2nc(-c3cn(C)c4ccccc34)c(=O)n(Cc3ccc(F)cc3)c2n1	.	/	.
CS(=O)(=O)n1nc(-c2ccc(Cl)cc2)nc1N	/	/	.
COc1ccc(C(=O)NN)cc1COc1ccc(Br)cc1	.	.	?
O=C(/C=C/c1ccc(Br)cc1)NC1CCCCCC1	.	.	.
O=C1SC(c2ccccc2)=C/C1=C\N1CCCCC1	.	.	?
O=C(N/N=C/C1=C(N2CCOCC2)C(=C\c2ccccc2)/CC1)Nc1ccccc1	.	/	?
CCOC(=O)Cn1nnnc1CN(Cc1cccs1)Cc1cc2cc(C)ccc2[nH]c1=O	.	.	16µM
COc1ccc(C(c2nnnn2Cc2ccccc2)N2CCN(c3ccccc3)CC2)cc1 (stereo not drawn)	.	.	.
COc1cccc(/C=N/NC(=O)c2ccc(=O)[nH]n2)c1O	/	/	.
CC1(c2ccc3noc(-c4ccc(Cl)cc4)c3c2)OCCO1	.	.	?
CC(C)NC(=S)NN=C1c2ccccc2-c2ccccc21	/	/	.
O=C(CSc1ccc(Cl)cc1)NC1CCCC1	10µM	.	.
CC(C)N(CC(=O)Nc1ccc(Cl)cc1C(F)(F)F)C(=O)CCl	/	/	1.8µM
Cc1cccc(-n2nnnc2SCC(=O)Nc2cccc(S(N)(=O)=O)c2)c1	/	/	7.94µM
N[C@@H](CS(=O)O)C(=O)O	.	.	.
COC(=O)c1c(NC(=O)CSc2nnnn2-c2ccccc2)sc2c1CCC(C)C2 (stereo not drawn)	.	.	.
COc1ccc(/C=N/NC(=O)c2nn(-c3ccccc3)c(=O)c3c(N)scc23)cc1	28µM	.	28µM
Oc1ccc(NCc2ccc(OCc3ccccc3)cc2)cc1	/	.	/
O=C(CCc1ccc(S(=O)(=O)NCCc2ccccc2)cc1)NCc1ccco1	.	.	5µM
CC1CN(S(=O)(=O)c2cccc(C(=O)OCC(=O)Nc3ccc4c(c3)OCO4)c2)CC(C)O1 (stereo not drawn)	.	.	11µM
COc1ccc(NC(=S)NC(=O)/C=C/c2ccco2)cc1	/	/	7.08µM
CN(CCc1ccccn1)Cc1ccc(Cl)cc1Cl	.	.	.
COc1ccccc1Cn1[nH]nnc1=S	/	/	4µM
CCn1c(SCC(=O)Nc2ccc(C(C)=O)cc2)nc2nc3c(cc2c1=O)CCCC3	.	.	0.891µM
Cc1ccc(C(=O)ON=C2CCN(c3ccc([N+](=O)[O-])cc3)CC2)cc1	.	.	?
SMILES	HPGD block	IMPase inh	ALDH1A1 inh
Cc1cc(C)c(C#N)c(SCC(O)CS(=O)(=O)Cc2ccccc2)n1 (stereo not drawn)	.	.	28µM
CCn1c(=S)[nH]c2c(c1=O)C(C)(C)Cc1ccccc1-2	/	/	.
O=C(Oc1ccccc1)N1CCN(c2ccc(F)cc2)CC1	.	.	.
COCCNC(=O)c1cn(C)c2ccccc2c1=O	/	/	3.5µM
COC(=O)C1=C(C)Nc2nnnn2C1c1ccc(Cl)cc1Cl (stereo not drawn)	.	.	8.91µM
O=C(CSc1nnc(-c2cccnc2)n1Cc1ccco1)c1ccc2ccccc2c1	.	.	?
COc1ccc(S(=O)(=O)N2CCC(C(=O)NCc3ccccn3)CC2)cc1Cl	.	.	.
CC(C)Cn1cc(C(=O)N2CCOCC2)c2c3ccccc3n(C)c2c1=O	/	.	.
Cc1ccc(OC(=O)C2c3ccccc3Oc3ccccc32)cc1C	.	/	.
COc1ccc(-n2nnc3c(SCC(=O)N4CCN(c5ccccc5)CC4)ncnc32)cc1	.	/	?
O=c1c(F)cn(C2CCCO2)c(=O)n1Cc1ccc(Cl)cc1 (stereo not drawn)	/	/	.
CCOC(=O)c1cc(-c2cccc([N+](=O)[O-])c2)nc2[nH]c(=O)[nH]c(=O)c12	/	/	14µM
CCN(CC)C(=O)C1CCCN(Cc2ccccc2C(F)(F)F)C1 (stereo not drawn)	.	.	3.55µM
CC(=O)c1ccc(NC(=O)c2cnn3ccccc23)cc1	?	.	13µM
COc1ccccc1C(=O)Nc1ccc(C(=O)O)cc1	.	/	.
OCC1OC(n2cnc3c(=S)nc[nH]c32)C(O)C1O (stereo not drawn)	.	/	?
Cc1ccc(NC(=O)COC(=O)c2ccc([N+](=O)[O-])s2)c(C)c1	.	.	?
COC(=O)C1=C(O)/C(=C\c2ccc(O)c(OC)c2)N=C1C	.	?	.
COc1ccccc1NCC(=O)N/N=C(\C)c1ccc(Br)s1	.	/	.
CCOC(=O)c1cc2occc2n1Cc1c(F)cccc1Cl	.	.	?
Cc1cc(C)nc(SCC(=O)OCN2C(=O)c3ccccc3C2=O)n1	.	.	10µM
O=C(/C=C(\O)c1ccccc1)c1ccccc1O	20µM	/	.
O=C1CC(N2CCC(O)CC2)C(=O)N1c1ccc(Br)cc1 (stereo not drawn)	.	.	22µM
O=C(N/N=C/c1ccc(Cl)cc1)C1CC12CCC2 (stereo not drawn)	/	/	.
COc1ccc2[nH]cc(CC(=O)O)c2c1	.	/	.
SMILES	HPGD block	IMPase inh	ALDH1A1 inh
COC(=O)c1ccc(C(NC(=O)OCc2ccccc2)/C(=C/[C@@H](C)C(=O)NCc2ccc(-c3ccccc3)cc2)c2cccnc2)cc1 (stereo partly drawn)	.	/	.
Cc1onc(-c2ccccc2)c1C(=O)Nc1ccc(S(=O)(=O)N2CCCCC2)cc1	.	.	.
Cc1ccc(CN2CCN(/N=C/C=C/c3ccccc3[N+](=O)[O-])CC2)cc1	/	/	6.3µM
COc1ccc(Cl)cc1NC(=O)CSC1=Nc2ccccc2C2=NC(CCC(=O)NCc3ccco3)C(=O)N12 (stereo not drawn)	/	.	/
CCC(Oc1ccccc1)C(=O)Nc1ccccn1 (stereo not drawn)	.	.	2.8µM
Cc1cnc(C)c(N2CCC(C(=O)NC(C)c3cccs3)CC2)n1 (stereo not drawn)	.	.	.
CCOc1ccc(-n2c(C)cc(C(=O)CCl)c2C)cc1	/	/	0.112µM
Cc1ccc(O)c(NC2=C(Cl)C(=O)N(Cc3ccccc3)C2=O)c1	/	/	2.82µM
Cc1cc([N+](=O)[O-])nn1CCCC(=O)Nc1c(C)n(C)n(-c2ccccc2)c1=O	/	/	.
COc1cccc(NC(=S)N(CCCN2CCOCC2)Cc2cn(C)c3ccccc23)c1	.	/	?
Cc1cc(C)c(/C=N/n2c(C)cc(C)c(C#N)c2=O)c(C)c1	.	/	.
CCCCNC(=S)NC(C)(C)CO	/	/	.
CCOC(=O)C1CCCN(CCC(=O)Nc2cccc(C)c2)C1 (stereo not drawn)	/	.	.
COc1ccc(-c2csc(N3CCN(C(=O)c4ccco4)CC3)n2)cc1	.	.	28µM
CCCc1cc(-c2n[nH]c(C(=O)OCC)c2-c2cscn2)c(O)cc1O	.	.	8.9µM
Cc1nc(SCCOc2ccccc2F)[nH]c(=O)c1Cc1ccccc1	/	/	.
Nn1cc(Br)c(=O)[nH]c1=O	/	/	.
Cc1nn(-c2ccccc2)c(Cl)c1/C=N/NC(=O)c1ccco1	.	.	.

Bioassay records as filed in PubChem BioAssay.
